Measured values taken from PubChem BioAssay.
The source made the active and inactive calls.

Key:
[1] = anti-His antibody binders, primary screen, artefact control for SMM control protein annotation, biochemical, small-molecule microarray, 635 nm fluorescence (AID 1128); conditions: anti-His Alexa647 antibody binding, higher = more signal;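 note: score merges feature fluorescence with signal-to-noise for each printed compound spot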
[2] = system: Human papillomavirus type 1a E7 protein (residues 1-88); assay: HPV1a E7 small-molecule binders, primary screen, biochemical, small-molecule microarray, residues 1-88, 635 nm (AID 1129); conditions: small-molecule microarray binding, fluorescence 635 nm; higher = more signal
[3] = target: Focal adhesion kinase 1 (Homo sapiens) (UniProt Q05397); assay: small-molecule microarray binders of FAK, primary screen, biochemical, 635/667 nm fluorescence, BSA, DTT (AID 1130); conditions: PTK2 binding, 635 nm fluorescence, higher = more signal;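 note: composite of spot emission at 667 nm and signal to noise over triplicate slides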
[4] = system: Fibrinogen (Alexa647-labelled); assay: fibrinogen binders on compound microarrays, profiling panel, artefact control for SMM control-protein annotation, biochemical, small-molecule microarray, 635/667 nm fluorescence (AID 1131); conditions: fibrinogen-A647 binding fluorescence, higher = more signal;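 note: z-score merges 667 nm fluorescence with per-spot signal-to-noise over triplicate slides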
[5] = target: Follistatin (Homo sapiens) (UniProt P19883); assay: follistatin binders on small-molecule microarrays, primary screen, biochemical, small-molecule microarray, 635/667 nm fluorescence (AID 1132); conditions: FST binding, 635 nm fluorescence, higher = more signal
[6] = target: Fibroblast growth factor 2 (Homo sapiens) (UniProt P09038); assay: FGF2 binders on small-molecule microarrays, primary screen, biochemical, small-molecule microarray, 635/667 nm fluorescence (AID 1133); conditions: small-molecule microarray binding, FGF2, fluorescence 635/667; higher = more signal
[7] = mitochondrial membrane potential change in A549 cells, profiling panel, cell-based, JC-1 fluorescence, basal, 24 h, 100 nL (AID 1138); conditions: higher = more signal;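 note: A549 lung adenocarcinoma cells under basal conditions with no added stimulus; test concentration not given here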
[8] = system: Lefty1; assay: Lefty1 binders on small-molecule microarrays, primary screen, biochemical, small-molecule microarray, 635/667 nm fluorescence (AID 1139); conditions: small-molecule microarray binding, fluorescence 635/667; higher = more signal
[9] = system: wheat germ agglutinin (Triticum aestivum), Alexa647-labelled; assay: wheat germ agglutinin binders on compound microarrays, profiling panel, artefact control for SMM control-protein annotation, biochemical, small-molecule microarray, 635/667 nm fluorescence (AID 1140); conditions: WGA-A647 binding, 635 nm fluorescence, higher = more signal;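 note: score merges 667 nm feature emission with signal to noise over triplicate slides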
[10] = target: Luciferin 4-monooxygenase (Photinus pyralis) (UniProt P08659); assay: firefly luciferase enzyme inhibitors, primary screen, biochemical, luminescence, purified enzyme, 2006 set (AID 1141); conditions: SteadyGlo luminescence, 30 min, higher = more signal, called active from +8 up or from −8 down;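 note: cell-free assay with purified firefly luciferase at 100 ng per well in PBS; test concentration not given here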
Chain of Luciferin 4-monooxygenase (Photinus pyralis) (P08659 whole entry, looked up): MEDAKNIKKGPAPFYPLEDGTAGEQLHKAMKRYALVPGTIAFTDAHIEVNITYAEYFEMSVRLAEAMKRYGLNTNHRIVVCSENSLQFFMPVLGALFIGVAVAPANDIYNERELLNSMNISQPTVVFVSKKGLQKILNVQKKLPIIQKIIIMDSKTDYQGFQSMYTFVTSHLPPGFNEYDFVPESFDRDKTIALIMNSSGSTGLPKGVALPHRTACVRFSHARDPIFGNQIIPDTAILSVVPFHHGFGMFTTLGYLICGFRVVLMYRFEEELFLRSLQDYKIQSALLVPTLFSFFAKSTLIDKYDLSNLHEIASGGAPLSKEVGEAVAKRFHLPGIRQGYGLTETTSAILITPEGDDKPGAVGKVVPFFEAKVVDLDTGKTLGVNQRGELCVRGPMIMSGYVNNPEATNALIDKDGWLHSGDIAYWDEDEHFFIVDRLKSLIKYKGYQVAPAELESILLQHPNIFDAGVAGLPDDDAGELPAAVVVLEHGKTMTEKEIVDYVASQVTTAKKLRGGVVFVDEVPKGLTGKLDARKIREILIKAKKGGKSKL

Chain of Follistatin (Homo sapiens) (P19883 whole entry, looked up): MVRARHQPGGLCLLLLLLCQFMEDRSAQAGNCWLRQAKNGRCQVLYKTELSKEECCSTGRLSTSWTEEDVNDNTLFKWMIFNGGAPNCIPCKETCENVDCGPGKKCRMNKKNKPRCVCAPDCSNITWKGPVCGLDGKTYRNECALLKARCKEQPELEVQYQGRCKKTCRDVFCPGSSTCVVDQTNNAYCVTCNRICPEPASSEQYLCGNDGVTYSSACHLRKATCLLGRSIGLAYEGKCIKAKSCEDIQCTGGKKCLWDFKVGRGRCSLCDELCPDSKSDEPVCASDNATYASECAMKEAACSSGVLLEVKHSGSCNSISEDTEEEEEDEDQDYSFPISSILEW
Chain of Fibroblast growth factor 2 (Homo sapiens) (P09038 whole entry, looked up): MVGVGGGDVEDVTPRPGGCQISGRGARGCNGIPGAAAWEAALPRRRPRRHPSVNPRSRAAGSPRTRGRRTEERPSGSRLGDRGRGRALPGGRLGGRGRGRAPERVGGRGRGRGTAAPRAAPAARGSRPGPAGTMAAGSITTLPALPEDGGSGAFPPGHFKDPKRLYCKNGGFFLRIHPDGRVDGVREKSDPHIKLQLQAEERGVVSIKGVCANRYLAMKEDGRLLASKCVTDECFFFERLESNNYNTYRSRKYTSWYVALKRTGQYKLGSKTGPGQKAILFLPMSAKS
Chain of Focal adhesion kinase 1 (Homo sapiens) (Q05397 whole entry, looked up): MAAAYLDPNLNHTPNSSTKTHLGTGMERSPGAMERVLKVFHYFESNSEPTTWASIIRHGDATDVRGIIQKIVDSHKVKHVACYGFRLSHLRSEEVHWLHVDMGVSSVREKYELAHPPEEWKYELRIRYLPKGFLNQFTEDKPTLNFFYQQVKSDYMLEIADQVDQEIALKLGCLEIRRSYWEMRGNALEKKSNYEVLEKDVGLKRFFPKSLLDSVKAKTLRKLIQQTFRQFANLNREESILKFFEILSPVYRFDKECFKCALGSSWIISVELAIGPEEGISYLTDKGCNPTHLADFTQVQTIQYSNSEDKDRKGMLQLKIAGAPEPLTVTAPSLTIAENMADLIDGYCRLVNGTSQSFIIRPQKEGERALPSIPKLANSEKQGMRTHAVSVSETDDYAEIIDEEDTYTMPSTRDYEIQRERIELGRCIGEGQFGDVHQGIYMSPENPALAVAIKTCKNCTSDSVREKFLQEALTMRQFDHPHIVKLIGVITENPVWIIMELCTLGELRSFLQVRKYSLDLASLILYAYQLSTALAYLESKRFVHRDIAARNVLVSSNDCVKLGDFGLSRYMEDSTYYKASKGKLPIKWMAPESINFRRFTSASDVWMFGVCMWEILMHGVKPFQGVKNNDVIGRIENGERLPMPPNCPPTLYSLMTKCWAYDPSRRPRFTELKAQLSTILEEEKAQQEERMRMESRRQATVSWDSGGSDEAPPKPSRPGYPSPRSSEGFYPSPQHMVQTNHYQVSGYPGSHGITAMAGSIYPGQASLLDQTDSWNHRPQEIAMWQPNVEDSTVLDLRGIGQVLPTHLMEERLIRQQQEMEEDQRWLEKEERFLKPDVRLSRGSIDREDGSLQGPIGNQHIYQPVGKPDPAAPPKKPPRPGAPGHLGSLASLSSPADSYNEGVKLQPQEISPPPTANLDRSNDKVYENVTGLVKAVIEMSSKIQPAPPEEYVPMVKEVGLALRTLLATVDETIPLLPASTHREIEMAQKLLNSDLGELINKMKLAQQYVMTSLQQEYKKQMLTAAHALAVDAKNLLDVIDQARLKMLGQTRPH

Compound | composite z-score [1] | composite z-score [2] | composite z-score [3] | composite z-score [4] | composite z-score [5] | composite z-score [6] | z-score [7] | composite z-score [8] | composite z-score [9] | z-score [10]
CO[C@H]1O[C@H](CO)[C@@H](OC(=O)Nc2ccccc2-c2ccccc2)[C@H](OC(=O)Nc2ccccc2-c2ccccc2)[C@H]1OC(=O)Nc1ccccc1-c1ccccc1 | 2.54 | 1.27 | 0.464 | 1.02 | 1.3 | 1.63 | 0.147 | 0.644 | 0.745 | -1.35 (inactive)
CN(C)CCCC[C@@H]1NC(=O)[C@H]2C[C@@H](C(=O)NCCCCCNC(=O)CS)[C@@H](c3ccc(O)cc3)N2C1=O | 0.504 | -0.54 | -0.0308 | -0.293 | 0.756 | 0.421 | 0.64 | -0.78 | -0.128 | -1.25 (inactive)
C=C(COC)C(=O)CC[C@@H](OC(=O)c1ccccc1-c1ccccc1C(=O)O)c1ccc(CO)o1 | 1.73 | 0.339 | 0.0109 | -0.363 | 1.05 | 1.81 | -0.789 | 1.56 | -0.407 | -3.78 (inactive)
COC(=O)[C@@]1(Cc2ccc(F)cc2)[C@H]2c3cc(C(=O)N4CCCC4)n(CCc4ccc(OC)c(Br)c4)c3C[C@H]2CN1C(=O)c1ccccc1 | 2.45 | 1.22 | 1.32 | 0.831 | 1.08 | -0.705 | -1.58 | 0.265 | 1.38 | -0.0863 (inactive)
C=C(CCCC)/C(=C/C[C@@H](OC(=O)c1ccncc1)c1ccc(CO)o1)c1cc(C(=O)OC)ccc1OC | 1.94 | 1.23 | 0.129 | 0.889 | 1.16 | 0.622 | -0.108 | 1.57 | 1.18 | -3.31 (inactive)
CCOC(=O)C[C@H]1[C@H](OC(=O)c2cc3ccccc3oc2=O)[C@@H](NC(=O)c2ccc3ccccc3c2)c2cc(OCCCO)ccc2N1C(=O)c1ccccc1 | 0.138 | 1.2 | 0.482 | 0.414 | 1.08 | 0.512 | -0.59 | 1.09 | 0.357 | 0.151 (inactive)
COc1ccc([Si](C)(C)[C@@H]2[C@@H](CCO)O[C@]3(C(=O)N(Cc4cccc(N5CCCCC5=O)c4)c4ccccc43)[C@H]2C)cc1 | 0.49 | 1.17 | 0.0366 | 0.825 | 1.01 | 0.885 | -0.425 | 0.883 | 0.746 | -0.724 (inactive)
O=C1C[C@@](C(=O)O)(c2ccc([N+](=O)[O-])cc2)[C@@H](c2ccc(CO)cc2I)N1CC12CC3CC(CC(C3)C1)C2 | 0.829 | 1.11 | 0.365 | 0.607 | 0.348 | -0.35 | -1.1 | 0.665 | 1.03 | -0.869 (inactive)
O=C1O[C@@H](c2ccccc2)[C@@H](c2ccccc2)N2[C@@H](c3ccc(O)cc3)[C@]3(C(=O)Nc4ccc(C#CCCO)cc43)[C@@H](C(=O)O)[C@H]12 | 2.29 | 0.18 | 0.894 | 0.925 | 1.2 | -0.196 | 0.889 | -0.22 | 1.34 | -1.18 (inactive)
COCCOC(=O)N1C(=O)[C@@]2(c3cc(C#CCC(C(=O)OC)C(=O)OC)ccc31)[C@H](c1ccccc1OCCO)N1[C@H](c3ccccc3)[C@H](c3ccccc3)OC(=O)[C@H]1[C@@H]2C(=O)Nc1nc2ccccc2s1 | 2.04 | 0.946 | 0.767 | 0.945 | 1.16 | 1.58 | -1.64 | 1.55 | 0.577 | -2.57 (inactive)
[N-]=[N+]=NCc1ccccc1C[C@]1(C(=O)N2CCOCC2)N=C(c2ccc(OCCCO)cc2)O[C@H]1c1ccccc1 | 1.22 | 0.672 | -0.0665 | 0.909 | 0.826 | 0.816 | 0.078 | 0.0094 | 0.359 | 0.4 (inactive)
Cc1ccccc1/C=C/C=O | -0.0248 | -1.29 | -0.3 | -2.75 | -0.0561 | -0.134 | 0.795 | -0.234 | -0.604 | 0.702 (inactive)
CCCNC(=O)[C@@]1(c2ccc([N+](=O)[O-])cc2)CC(=O)N(CC23CC4CC(CC(C4)C2)C3)[C@@H]1c1ccc(CO)cc1I | 1.02 | 1.08 | 1.19 | -0.0329 | 0.541 | 0.753 | 1.04 | -0.462 | 0.519 | -0.1 (inactive)
[N-]=[N+]=NCc1ccccc1[C@@H]1OC(c2ccc(OCCCO)cc2)=N[C@]1(Cc1ccccc1N=[N+]=[N-])C(N)=O | 1.81 | 1.26 | 0.73 | 1.01 | 1.28 | 0.853 | 0.737 | -0.173 | 1.31 | -3.4 (inactive)
Cc1ccc(S[C@]2(C(=O)NCCN3CCOCC3)CC(=O)N(C3CCCCC3)[C@@H]2c2ccc(CO)cc2)cc1 | 1.81 | 1.21 | 1.02 | 0.611 | 0.102 | -0.262 | 1.63 | -0.299 | 0.211 | -0.125 (inactive)
C=C(/C(=C/C[C@@H](OC(C)=O)c1ccc(CO)o1)c1cnc2ccccc2c1)C(C)C | 0.452 | 1.23 | 0.88 | 0.594 | 1.4 | 1.9 | -0.527 | 1.37 | 0.463 | -3.13 (inactive)

Compound | composite z-score [1] | composite z-score [2] | composite z-score [3] | composite z-score [4] | composite z-score [5] | composite z-score [6] | z-score [7] | composite z-score [8] | composite z-score [9] | z-score [10]
CC(C)C(O)C1C=CC2C(=O)N(C)C(=O)C2N1N1CCCCC1 (stereo not given) | -0.0134 | 1.11 | 0.776 | 0.447 | 0.336 | 0.329 | -0.115 | -0.146 | 0.763 | -0.686 (inactive)
Cc1ccc(N2C(=O)c3ccccc3[C@](C)(C(=O)NCCN3CCOCC3)[C@@H]2c2ccc(CO)cc2)nc1 | 0.267 | -1.74 | -1.16 | -1.02 | -0.419 | -0.833 | -0.807 | -1.26 | -1.32 | 0.952 (inactive)
COCC1=C([C@H](O)CCc2ccccc2)[C@H](CO)[C@@H]2C(=O)N(Cc3ccccc3)C(=O)[C@@H]2C1 | -0.219 | -0.0814 | 0.0916 | 0.292 | 0.444 | 0.0451 | 0.68 | 0.448 | 0.131 | 0.24 (inactive)
[N-]=[N+]=Nc1ccccc1[C@@H]1OC(c2ccc(OCCCO)cc2)=N[C@]1(CCS(=O)(=O)c1ccccc1)C(=O)O | 1.12 | 1.22 | 0.688 | 1.03 | 1.25 | 0.933 | -1.83 | 0.874 | 0.867 | -15.1 (active)
COc1ccc([Si](C)(C)[C@H]2[C@H](CC(=O)N(CCO)Cc3ccccc3)O[C@@]3(C(=O)N(Cc4cccc(N5C(=O)c6cccc7cccc5c67)c4)c4ccccc43)[C@@H]2C)cc1 | 1.07 | 1.09 | 0.324 | 0.281 | 0.76 | 1.27 | -0.203 | 0.834 | 0.862 | -1.19 (inactive)
CN(C)CCCCCCNC(=O)[C@@H]1C[C@@H]2C(=O)N[C@@H](Cc3ccccc3)C(=O)N2[C@@H]1c1cccc(OCCO)c1 | 2.13 | 1.05 | 1.81 | 0.105 | 0.699 | 0.886 | -0.37 | 0.729 | 0.346 | -0.0196 (inactive)
CO[C@H]1O[C@H](CO)[C@@H](OC(=O)Nc2ccc(C(F)(F)F)cc2)[C@H](OC(=O)Nc2ccccc2)[C@@H]1OC(=O)Nc1ccccc1 | 0.817 | 1.18 | 0.132 | 0.944 | 1.21 | 0.21 | -0.191 | 0.41 | 0.58 | -0.72 (inactive)
C=C[C@@H](C)[C@@H](OC(=O)Nc1ccc(OC)cc1)c1ccc(O)c2ccccc12 | 0.305 | 0.52 | -0.209 | 0.521 | 1.16 | 1.22 | -1.38 | 0.676 | 0.449 | -5.76 (inactive)
C=CCC(OC(C)=O)[C@@H]1[C@@H](N(Cc2cc3ccccc3o2)C(=O)c2cccc3ccccc23)c2cc(OCCCO)ccc2N1C(=O)Cc1ccc2ccccc2c1 (stereo not given in full) | 0.166 | -0.273 | -0.0768 | 0.571 | 0.416 | 0.439 | -0.274 | -0.0817 | -0.157 | 0.209 (inactive)
C[N+](C)(C)CCCC[C@@H]1NC(=O)[C@H]2C[C@@H](C(=O)O)[C@@H](c3cccc(OCCO)c3)N2C1=O | 3.61 | 1.21 | 2.21 | 0.973 | 1.15 | 0.9 | 0.455 | 0.804 | 1.57 | -0.317 (inactive)
O=C1OCCC/C=C\[C@H]2OC34C=CCN(Cn5nnc6ccccc65)C(=O)[C@H]3N(CCCO)C(=O)[C@@H]4C12 (stereo not given in full) | 3.1 | -0.162 | -0.0245 | -1.94 | -0.99 | -1.06 | -0.275 | -0.517 | -0.107 | 0.656 (inactive)
Oc1ccc2cc[n+](Cc3cccc(OC(F)(F)F)c3)cc2c1 | 0.644 | 0.0093 | 0.295 | -0.0505 | 1.33 | 1.51 | 0.579 | 1.38 | -0.0259 | -0.256 (inactive)
C=C(C(=O)CC[C@@H](OC(=O)c1cccnc1)c1ccc(OCCO)cc1)C(C)C | 0.222 | 0.314 | -0.17 | -0.0579 | 1.43 | 1.16 | -0.358 | 1.21 | 0.752 | -3.48 (inactive)
C=CCOC(=O)[C@H]1[C@@H]2C(=O)O[C@@H](c3ccccc3)[C@@H](c3ccccc3)N2[C@@H](c2ccc(OCCOC(=O)[C@H]3C[C@H]4C(=O)N[C@@H](CCCC[N+](C)(C)C)C(=O)N4[C@H]3c3ccc(O)cc3)cc2)[C@]12C(=O)Nc1ccccc12 | 0.94 | -0.0508 | 0.193 | 0.252 | 1.16 | 0.703 | 0.193 | 0.653 | 0.22 | -1.28 (inactive)
O=C1C2C=CC(C(O)CCc3ccccc3)N(Nc3ccccc3)C2C(=O)N1c1ccccc1 (stereo not given) | 1.89 | 1.23 | 0.477 | 0.889 | 0.471 | -0.464 | -0.411 | 0.38 | 1.44 | -0.0874 (inactive)
COc1ccc([Si](C)(C)[C@@H]2[C@@H](CCO)O[C@]3(C(=O)N(Cc4cccc(N(C=O)c5ccccc5)c4)c4ccccc43)[C@H]2C)cc1 | 1.25 | 1.04 | 0.228 | 0.508 | 1.18 | 0.598 | -0.0337 | 0.127 | 0.893 | 0.505 (inactive)
